# High-throughput results (PubChem)
# Tb PYK inh: qHTS of Trypanosoma Brucei Inhibitors | TbPYK enzyme, Kinase-Glo Plus ATP luminescence, 45 min | Potency, µM (highest dose often 76.8 µM), for the others: at the top dose activity, negative = inhibition, most hits filed as inhibitors | 410,000 compounds, 0.12% hits; also: potency is read from the fitted curve at half-maximal effect; % is scaled to controls: 0 for no effect and ±100 for the full control effect; nearly all actives have a fitted effect of over 50% in size
#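 ADP (130 uM final) triggers the TbPYK reaction after compound addition; incubation is 45 min at room temperature. Kinase-Glo Plus is then added and luminescence imaged. Normalized data are fitted to concentration-effect curves.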
# Shiga toxin inh: A qHTS for Small Molecule Inhibitors of Shiga Toxin; Vero cells, Shiga toxin protein synthesis inhibition reporter; inhibition, % at 38.7 µM; 290,000 compounds, 9.2% hits; AID 2315, 2010; in the data active = inhibition mostly above about 28%, no sharp cut-off; inactive = mostly below about 43%; also: 0% is about no effect
# Cycloheximide cs: Cycloheximide Counterscreen for Small Molecule Inhibitors of Shiga Toxin | cell reporter, cycloheximide protein synthesis inhibition counterscreen | max response, % | 300,000 compounds, 12% hits | AID 2314, 2010; in the data active = max response mostly above about 13%, no sharp cut-off; inactive = mostly below about 14%; also: read at 38.3 µM for the half of the compounds with a filed dose; 0% is about no effect
# FBPA Giardia inh: qHTS Assay for Inhibitors of Fructose-1,6-bisphosphate Aldolase from Giardia Lamblia. A8B2U2. purified Giardia FBPA. Potency, µM (top dose mostly 59.6 µM), for the others: at the top dose activity, negative = inhibition, actives largely listed as inhibitors. 290,000 compounds, 0.71% hits; also: potency is read from the fitted curve at half-maximal effect; % is scaled to controls: 0 for no effect and ±100 for the full control effect; nearly all actives have a fitted effect of over 55% in size
# Target sequence (A8B2U2 whole entry, looked up): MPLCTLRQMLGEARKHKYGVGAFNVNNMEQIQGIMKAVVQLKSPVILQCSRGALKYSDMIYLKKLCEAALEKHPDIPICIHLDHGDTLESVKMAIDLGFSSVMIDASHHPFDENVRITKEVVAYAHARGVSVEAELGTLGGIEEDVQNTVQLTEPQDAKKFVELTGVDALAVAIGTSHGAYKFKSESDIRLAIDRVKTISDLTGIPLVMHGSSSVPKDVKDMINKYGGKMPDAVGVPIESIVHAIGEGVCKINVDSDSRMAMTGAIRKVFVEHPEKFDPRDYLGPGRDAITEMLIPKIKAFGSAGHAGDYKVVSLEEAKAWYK
#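 Giardia FBPA (40 nM reagent) was preincubated 10 min at RT with compound (up to 57.5 uM final), then substrate plus GAPDH/TPI/NAD/arsenate coupling system with diaphorase/resazurin was added; resorufin fluorescence (525/598 nm) was read after 20 min.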
# Sm TGR block: qHTS Assay for the Inhibitors of Schistosoma Mansoni Peroxiredoxins | purified TGR, DTNB reduction, TNB absorbance 405 nm | Potency, µM (series often up to 114 µM), without a hit: at the highest dose activity change, negative = inhibition, usual class: inhibitors | 360,000 compounds, 3% hits | AID 485364, 2010; also: potency is read from the fitted curve at half-maximal effect; % is scaled to controls: 0 for no effect and ±100 for the full control effect; nearly all actives have a fitted effect of over 60% in size
#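 Kinetic colorimetric format: TGR-catalysed, NADPH-driven DTNB reduction monitored via TNB absorbance. Enzyme dispensed at 20 nM; compound exposure 15 min at room temperature before reaction start.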
# LmPK inhibitor: qHTS Assay for Inhibitors of Leishmania Mexicana Pyruvate Kinase (LmPK) | Q27686 | purified LmPK, Kinase-Glo ATP luminescence, 1 h | Potency, µM (highest dose often 57.5 µM), for inactives: at the top dose activity change, negative = inhibition, usual class: inhibitors | 290,000 compounds, 0.37% hits; also: potency is read from the fitted curve at half-maximal effect; % is scaled to controls: 0 for no effect and ±100 for the full control effect
#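 Screened at intermediate enzyme activity to detect both inhibitors and activators: LmPK at 0.1 nM, with a 0.5 nM enzyme column as activation reference. PEP 0.5 mM, ADP 0.1 mM; ATP detected by luminescence after 1 h.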
# * hit, by the source's call; ? = inconclusive; . = not tested or not shown; + = active, no number; [ ] = remark or other dose. The entries come from a sample that favours hits as a whole. Unless noted, calls follow the shape of the dose curve; as a rule, active = well fitted curve in the direction sought with a large enough effect; inconclusive = small, poorly fitted or top-dose-only effect, or another doubt; inactive = no such curve, though single readings can be large; an effect the other way counts as inactive or inconclusive.
SMILES,Tb PYK inh,Shiga toxin inh,Cycloheximide cs,FBPA Giardia inh,Sm TGR block,LmPK inhibitor
COc1cc(OC)c(NC(=O)c2c3c(nc4ccccc24)C(=O)N(C2CCCCC2)C3)cc1Cl,-7%,.,.,.,?,.
Cc1ccc(N2C(=O)N(CC(=O)Nc3ccccc3C)C(=O)C2C)cc1 (stereo unspecified),0%,18*,20*,.,-9%,-6%
CCN[C@@H]1C[C@H](N)[C@H](O[C@H]2OC(CN)=CC[C@H]2N)[C@@H](O)[C@H]1O[C@H]1OC[C@@](C)(O)[C@@H](NC)[C@@H]1O,3%,.,.,1%[21.7 µM],.,.
Cc1nc2ccc(NC(=O)c3ccc(Cl)s3)cc2s1,1%,77*,15,0%,3%,8%
Cc1cc(C)c(S(=O)(=O)Nc2ccc(-c3ccc(N4CCCCC4)nn3)cc2)c(C)c1,0%,.,.,.,8%,.
CO/N=C/c1ccc(N2CCCC2)c([N+](=O)[O-])c1,1%,53,31*,-11%,7%,0%
CCOc1ccc2c(c1)c(N=NC(=N)N)c(O)n2C,-9%,-11,-1,1%,-12%,-2%
CCOc1ccc(NC2=C(Cl)C(=O)N(C3CCCCC3)C2=O)cc1,-2%,-5,-5,0%,7%,1%
Cc1cn([C@H]2C[C@H](O)[C@@H](CNCc3cc(Br)ccc3OCc3ccccc3)O2)c(=O)[nH]c1=O,1%,.,.,.,.,.
COc1cc2c(cc1NC(=O)CCCCCN1C(=O)CCC1=O)oc1ccccc12,-16%,7,7,0%,-9%,7%
Cc1ccc(C)c(Nc2ncnc3nc[nH]c23)c1,-4%,-15,-7,-6%,2%,-3%
CCN(CC)C(=O)c1cccc(-c2csc(C(O)c3cccc(OC)c3)n2)c1 (stereo unspecified),2%,.,.,.,.,.
Cc1cc2nc(-c3ccc(SCC(=O)N4CCOCC4)nc3)[nH]c2cc1C,2%,70*,33*,-14%,-1%,-18%
Cc1ccc(CN(C)C(=O)CCc2c[nH]c3ccccc23)o1,-2%,15,-2,-15%,-11%,1%
c1ccc(-c2c3ccccc3nc3[nH]c4ccccc4c23)cc1,-3%,-15,-2,-3%,-8%,2%
COc1ccc(NC(=O)N2CCCC3(CCN(C(=O)c4csnn4)CC3)C2)cc1,1%,.,.,-5%,.,.
CC(C)(C)C(=O)c1cn(CC(=O)NCc2ccco2)c2ccccc12,-5%,96*,36*,-5%,.,0%
CN(CCc1ccccn1)C(=O)c1cccnc1Oc1ccc(Cl)cc1,6%,1,-3,1%,7%,-2%
Cc1ccc(C(=O)NCc2nc3ccccc3[nH]2)o1,0%,97*,34*,-11%,-11%,-7%
CCOC(=O)NC(=O)CSc1nnnn1-c1ccccc1,-2%,1,-3,4%,3%,4%
COc1ccc(C(=O)Nc2nc3ccccc3[nH]2)cc1S(=O)(=O)N1CCCC1,-4%,75*,19*,-3%,2%,-1%
O=C(c1ccc2nc(N3CCCCC3)sc2c1)N1CCN(Cc2ccc3c(c2)OCO3)CC1,0%,+,30*,-1%,-8%,6%
CCOC(=O)c1c(C)[nH]c2ccc3c(c12)CN1CCc2cc(OC)ccc2[C@@H]1O3,.,.,.,0%,.,.
CCOC(=O)c1sc(NC(=O)Cc2c(F)cccc2Cl)nc1C,2%,75*,30*,3%,1%,-1%
O=C(/C=C/c1ccccc1)c1ccccn1,?,84*,38*,-21%,?,14µM*
SMILES,Tb PYK inh,Shiga toxin inh,Cycloheximide cs,FBPA Giardia inh,Sm TGR block,LmPK inhibitor
S=C(NCC1CCCO1)Nc1ccc(Cl)c(Cl)c1 (stereo unspecified),-13%,50*,13,1%,?,1%
COc1ccc(C(=O)N2CCC2(C)C(=O)NC(C)C)cc1OC (stereo unspecified),1%,.,.,.,.,.
CC(NC(=O)c1ccc(NC(=O)CC2SC(N3CCCC3)=NC2=O)cc1)c1ccccc1 (stereo unspecified),0%,.,.,.,-14%,.
COc1cc(F)ccc1-c1cc(C(=O)NCc2cc(C(F)(F)F)cc(C(F)(F)F)c2)[nH]n1,-2%,.,.,.,.,.
Cc1ccsc1/C=c1\sc2ncnn2c1=O,3%,-12,-1,1%,-9%,-2%
CCn1c(=O)n(CC)c2cc(N3CCCCC3)c(NC(=O)Nc3cc(Cl)ccc3OC)cc21,5%,.,.,.,-7%,.
Cc1c(C(=O)N2CCc3ccccc32)oc2ccccc12,0%,69*,55*,-8%,-10%,?
Cc1cc(C)nc(SCNC(=O)c2ccccc2)n1,-17%,-6,-2,-19%,?,2%
COc1ccc(NC2=NCCCCC2)cc1,0%,-6,-4,-4%,-16%,7%
COc1ccc(S(=O)(=O)N2CCCc3ccccc32)cc1OC,10%,55*,33*,-7%,1%,8%
Cc1ccc(C(=O)/C=C/c2cc(C#N)n(C)c2C)cc1,3%,80*,35*,-11%,-1%,10%
Clc1cccc(Cl)c1COn1nnc2ccccc21,4%,37,25*,-18%,9%,-8%
CCCCOc1ccc(CNC(=O)Cc2ccc(NC(=O)N3CCCCc4ccccc43)cc2)cc1,5%,.,.,.,-1%,.
CCc1nnc(NC(=O)C2COc3ccccc3O2)s1 (stereo unspecified),-4%,42,36*,-3%,1%,-11%
c1ccc(Oc2ccccc2-c2cc(NCCc3cccnc3)n3nccc3n2)cc1,6%,.,.,.,.,.
COc1ccc(S(=O)(=O)n2oc(=O)cc2-c2ccccc2)cc1,-5%,18,8,5%,-25%,8%
Cc1cc2oc3c(c(=O)c2cc1C)C(c1ccc(F)cc1)N(CCCN1CCOCC1)C3=O (stereo unspecified),0%,3,-1,-2%,-35%,4%
CCOc1ccccc1NC(=O)CCNS(=O)(=O)c1cccc2nonc12,5%,-12,-3,8%,-1%,-6%
CCOC(=O)Cc1csc(NC(=O)c2ccc3ncsc3c2)n1,6%,83*,29*,.,2%,1%
COC(=O)c1ccc(NC(=O)C(=O)c2c[nH]c3ccccc23)cc1,8%,2,0,5%,7%,5%
CCOC(=O)CSc1nc2cc(OCC)ccc2cc1C#N,.,88*,65*,-3%,?,-7%
NCc1ccccc1CC(=O)N[C@@H]1C(=O)N2C(C(=O)O)=C(CSc3nnnn3CC(=O)O)CS[C@@H]12,-4%[33.2 µM],.,.,?,.,.
CCSc1nnc(NC(=O)c2nc(S(=O)(=O)Cc3ccc(F)cc3)ncc2Cl)s1,1%,75*,50*,.,35µM*,-10%
CC(C)c1ccc(C(=O)N/N=C/c2cccc(Cl)c2Cl)cc1,-3%,11,3,-3%,0%,-2%
